NTMT1 inh: Primary qHTS for Inhibitors of N-terminal methyltransferase 1 (NTMT1): MTaseGlo Assay; Potency, µM (titrated, usually from 114 µM), for inactives: at the top dose activity change, negative = inhibition, hits mostly inhibitors; AID 1645870, 2021; 59,000 tested, 2.5% active; N-terminal Xaa-Pro-Lys N-methyltransferase 1 (Homo sapiens), Q9BV86; NTMT1 MTase-Glo SAH luminescence, purified enzyme;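 also: plate controls were DMSO vehicle for no effect and no enzyme for full effect; nearly all actives have a fitted effect of over 65% in size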
Target sequence (Q9BV86 whole entry, looked up): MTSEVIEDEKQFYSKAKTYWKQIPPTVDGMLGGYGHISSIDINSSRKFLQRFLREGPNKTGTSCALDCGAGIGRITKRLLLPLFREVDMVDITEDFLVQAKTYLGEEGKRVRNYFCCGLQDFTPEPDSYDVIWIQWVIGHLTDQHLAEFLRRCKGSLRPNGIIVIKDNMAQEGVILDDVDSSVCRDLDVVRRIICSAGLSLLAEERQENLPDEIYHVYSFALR
HTT prom inh: Primary qHTS for Identification of Small Molecule Inhibitors of Huntingtin Promoter Activity; HEK293 HTT promoter firefly luciferase reporter, 24 h; Potency, µM (top dose mostly 57.5 µM), inactives show at the highest dose activity change, negative = inhibition, hits mostly inhibitors; 48,000 tested, 0.93% active; also: nearly all actives have a fitted effect of over 50% in size
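Firefly luciferase readout (Dual-Glo, 10 min RT) after 24 h, 37 °C compound exposure (final up to 57.5 uM) of HEK293 reporter cells cultured 24 h beforehand; PTC124 at 50 uM final as control inhibitor; activity scaled vehicle 0%, zero RLU -100%.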
HTT-AS act: Primary qHTS for Identification of Small Molecule Activators of Huntingtin-Antisense Promoter Activity; HEK293 HTT-AS promoter firefly luciferase reporter, 24 h; response scale: percent change from vehicle, -100% = no light; Potency, µM (series often up to 57.5 µM), for the others: at the highest dose activity change, positive = activation, usual class: activators; 48,000 tested, 0.24% active; AID 1508624, 2021; also: nearly all actives have a fitted effect of over 55% in size
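Quantitative HTS used concentration series of up to 57.5 uM final on HEK293 luciferase reporter cells, 24 h at 37 degrees C. Readout was Dual-Glo firefly luminescence.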
* marks the source's active call; other numbers are inactive results; ? = inconclusive; . = not tested or not shown; ! = not active in a repeat; [ ] = another dose, or the depositor's remark. This excerpt belongs to a sample that is enriched for hits. Calls follow the shape of the dose curve; as a rule, active = well fitted curve in the direction sought with a large enough effect; inconclusive = small, poorly fitted or top-dose-only effect, or another doubt; inactive = no such curve, though single readings can be large; an effect the other way counts as inactive or inconclusive. Potency is read from the fitted curve at half-maximal effect.

SMILES	NTMT1 inh	HTT prom inh	HTT-AS act
CC(C)(C)OC(=O)N1CCN(c2ccc(NCc3coc(-c4ccc(C#N)cc4)c3)cc2)CC1	-8%	.	.
O=C(O)c1ccc(-c2c[nH]c3ncc(-c4ccccc4)cc23)cc1C1CCCC1	25µM*	-18%	-11%
Cc1cc(NS(=O)(=O)c2ccc(NC(=O)Cc3ccc(F)c(Cl)c3)cc2)no1	5%	.	.
CCCn1c(C)nc2c(NCCN(CC)CC)nc(C)nc21	6%	.	.
CCOc1ccc(-c2nc(CSCC(=O)NCCc3ccccc3)c(C)o2)cc1	-15%	7.1µM*	-50%
Cc1cc(N[S+](=O)([O-])c2ccc(NC(=O)Cc3ccc(Cl)nc3)cc2)no1	16%	.	.
CC(C)(C)C(=O)N1N=CC[C@H]1c1ccccc1	10%	.	.
COC(=O)c1ccc2c(c1)S(=O)(=O)N=C2Sc1cc(C)ccc1C	1%	.	.
O=C(Nc1cccc(C(F)(F)F)c1)c1cccc2cc(Oc3cc(CO)ncn3)ccc12	18%	.	.
COc1ccc(CNc2nc(-c3ccccc3C(F)(F)F)nc3ccccc23)cc1	8%	.	.
C=CC(=O)N1CCCC(n2nc(-c3ccc(Oc4ccccc4)cc3)c3c(N)ncnc32)C1 (stereo not given)	-7%[57.5 µM]	.	.
CCOc1ccc(NC(=O)N(Cc2ccc(CC)cc2)Cc2cn[nH]c2-c2ccc(OC)cc2)cc1	24%	?	-20%
CC(C)CCNC(=O)C1CCN(C(=O)c2cc3sccc3n2Cc2ccc(Cl)cc2)CC1	3%	25µM*	-62%
Cc1c(C(=O)Nc2ccc(Oc3ccnc4[nH]cc(-c5ccccc5)c34)c(F)c2)c(=O)n(-c2ccc(F)cc2)n1C	9%	.	.
CN(c1ccccc1CNc1nc(Nc2ccc3c(c2)CC(=O)N3)ncc1C(F)(F)F)S(C)(=O)=O	0%[57.5 µM]	.	.
COc1cccc(CNc2ccc(S(=O)(=O)Nc3nc(C)c(C)s3)cc2)c1O	-13%[57.5 µM]	.	.
COc1cc(OC)c(/C=C2\C(=O)Nc3ccccc32)c(OC)c1	-3%	.	.
CC(C)C(C)C(O)C1CC23CC(=O)C4(O)C(=C2CCC3C1C)C=CC1(O)CC(O)CCC14C (stereo not given)	15%[29.8 µM]	.	.
O=C(Nc1noc2ccccc12)c1cccc(Cl)c1Cl	-5%	41%	?
COc1ccc(COc2ccc(-c3nc4ccccc4[nH]3)cc2)cc1OC	10%	.	.
Cc1ccc(S(=O)(=O)c2cnc(SCC(=O)Nc3ccccc3C(F)(F)F)[nH]c2=O)cc1C	89µM*	-9%	-9%
Cc1ccc(Cl)cc1N1CCN(C(=O)c2ccc3nc(N4CCC(C)CC4)sc3c2)CC1	4%	3.5µM*	-79%
CCOc1ccc(CCNC(=O)C2COc3ccccc3O2)cc1OCC (stereo not given)	-6%	.	.
CCCCOc1ccc(C(=O)Nc2onc3c2CCCC3)cc1	-5%	38%	13µM*
O=C(NCCc1nc2ccccc2n1CCOc1ccc(C(F)(F)F)cc1)C1CCCCC1	4%[57.5 µM]	.	.
SMILES	NTMT1 inh	HTT prom inh	HTT-AS act
COc1ccc(Cl)cc1[C@@]1(F)C(=O)Nc2cc(C(F)(F)F)ccc21	3%[57.5 µM]	.	.
COc1ccc(C(=O)NCc2cc(C(C)C)no2)cc1OC1CCN(C)CC1	5%[57.5 µM]	.	.
CCN(CCCNC(=O)c1cc2c(=O)[nH]c3ccc(C)cc3c2s1)Cc1ccccc1	50µM*	-21%	-26%
Cc1nc(Nc2ncc(C(=O)Nc3c(C)cccc3Cl)s2)cc(N2CCN(CCO)CC2)n1	22µM*!	?	-29%
Cc1cc2ncc(-c3ccccc3)nc2cc1C	45µM*	.	.
COc1ccc(C2N=C(Nc3nc4ccccc4o3)NC3=C2C(=O)CCC3)cc1 (stereo not given)	9%	.	.
COC(=O)c1sc2c(c1-c1nc3ccccc3s1)CCNC2	4%[57.5 µM]	.	.
CCS(=O)(=O)c1cccc(C(=O)N2CCN(c3nc4c(C)ccc(Cl)c4s3)CC2)c1	4%	11µM*	-48%
C[C@@H](Oc1cc(-n2cnc3ccc(CN4CCN(C)CC4)cc32)sc1C(N)=O)c1ccccc1C(F)(F)F	8.9µM*	?	-45%

Screening data: PubChem BioAssay, National Center for Advancing Translational Sciences (NCATS)
